# Compounds with a hit are over-represented: about 4% of the library has one in this group of screens.
# Anthrax LF inh2: Bacillus anthracis LF protease inhibitors, primary screen, biochemical, multiplex microsphere, MLPCN library | Lethal factor (Bacillus anthracis), P15917 | multiplex microsphere protease cleavage assay | inhibition, % at 10 µM | 0.12% of 360,000 active | AID 588501, 2011; further: plate controls were buffer without enzyme for full effect and enzyme alone for no effect
# DUSP3 inh: VHR1 phosphatase inhibitors, primary screen, biochemical, absorbance, uHTS. Dual specificity protein phosphatase 3 (Homo sapiens), P51452. recombinant VHR phosphatase, pNPP absorbance. inhibition, % at 13.3 µM. 0.52% of 290,000 active; in the data active means inhibition above about 50%
# Target sequence (P51452 whole entry, looked up): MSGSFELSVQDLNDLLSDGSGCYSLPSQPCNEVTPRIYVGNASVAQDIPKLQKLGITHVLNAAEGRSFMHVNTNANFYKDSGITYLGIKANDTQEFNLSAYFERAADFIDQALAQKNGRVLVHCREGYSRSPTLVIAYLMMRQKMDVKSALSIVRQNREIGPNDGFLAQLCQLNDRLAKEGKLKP
# BoNT-F LC inh: BoNT/F light chain protease inhibitors, primary screen, biochemical, flow cytometry, MLPCN library | Multiplex microsphere protease cleavage assay | inhibition, % at 10 µM | 0.22% of 360,000 active; in the data active means inhibition above about 35%, passing the limit was not always enough; inconclusive means no clear call, values can overlap the other calls; further: plate controls were buffer without enzyme for full effect and enzyme alone for no effect
# Bead autofluor: compound fluorescence in toxin protease inhibitor counterscreen | compound autofluorescence counterscreen, microsphere flow cytometry; stronger effect = higher value | fluorescence intensity (no concentration beside the values) | 3.1% of 360,000 active; in the data active means fluorescence intensity above about 16000; inconclusive means no clear call, values can overlap the other calls
# MazF activator: activators of E. coli MazEF toxin-antitoxin RNase, primary screen, biochemical, fluorescence, uHTS. Endoribonuclease toxin MazF (Escherichia coli (strain K12)), P0AE70. FAM/BHQ RNA-DNA oligo cleavage fluorescence, 5 h. activation, % at 20 µM. 0.32% of 350,000 active; in the data active means activation above about 50%
# Target sequence (P0AE70 whole entry, looked up): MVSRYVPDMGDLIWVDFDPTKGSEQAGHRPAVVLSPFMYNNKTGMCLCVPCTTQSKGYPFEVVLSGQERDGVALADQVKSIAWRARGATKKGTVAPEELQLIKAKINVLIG
# BoNT A protease: BoNT/A light chain protease inhibitors, primary screen, biochemical, flow cytometry, MLPCN library; inhibition, % at 10 µM; Botulinum neurotoxin type A light chain protease (Clostridium botulinum A str. ATCC 3502); 0.17% of 360,000 active; multiplex microsphere protease substrate cleavage; further: plate controls were buffer without enzyme for full effect and enzyme alone for no effect
# Starred values were filed as active, the others as inactive; ? = inconclusive; . = no result shown; + = active, no number. Unless noted, no stated cut-off is given here; in the data, active means inhibition above about 30%; inconclusive means no clear call, values can overlap the other calls; inactive means below that.
SMILES,Anthrax LF inh2,DUSP3 inh,BoNT-F LC inh,Bead autofluor,MazF activator,BoNT A protease
CN(N=Cc1ccc([N+](=O)[O-])cc1)c1ccccn1,-8.0,.,-2.0,4035,+,-0.3
O=C(CN1C(=O)c2ccccc2C1=O)Nc1cc([N+](=O)[O-])ccc1O,-1.1,6.9,-4.5,3995,2.2,-0.6
CC(=NCCN1CCOCC1)c1c(O)n(C2CCCCC2)c(=O)[nH]c1=O,-3.0,17.2,-5.5,24874*,2.2,-3.6
Cc1ccc(S(=O)(=O)c2nnn3c2nc(Nc2cccc(C)c2)c2ccccc23)cc1,0.0,0.1,-4.0,2552,14.7,-0.3
CCCCn1cnc2cc(NCc3cccc(OC)c3O)ccc21,-4.9,10.0,-8.0,20423*,-8.7,?
Cc1cc(C)nc(N2CCCC(C(=O)NC3CC3)C2)n1 (centres undefined),3.0,52.9*,0.9,3544,-4.5,0.8
COC(=O)/C=C1\NCCSC1=O,-3.0,20.9,-1.9,17208*,3.0,-2.5
Cn1c(=O)c2c(nc(NCC3CCCO3)n2C)n(C)c1=O (centres undefined),4.9,3.5,-7.1,8209,6.0,0.6
Cc1ccc2cccc(OCc3ccc(F)cc3)c2n1,-6.4,9.2,4.8,3466,1.1,1.1
COc1ccc(NC(=O)CSc2nnc(Cc3cccn3C)n2CCc2ccccc2)c(OC)c1,-4.1,17.8,0.9,7844,0.1,-0.6
Cc1ccccc1-n1c(O)c(/C=C/C=Nc2ccccc2)c(=O)[nH]c1=O,1.7,2.1,3.9,2912,-477.0,1.0
CCN(CCCNS(=O)(=O)c1ccc2c(c1)CCN2C(C)=O)c1cccc(C)c1,-6.6,4.6,-16.9,6240,1.6,-0.6
COCOCCn1cc(CN2CCS(=O)(=O)N(Cc3ccc(-c4ccc(Cl)cc4)cc3)C(C)C2=O)nn1 (centres undefined),-8.9,.,2.8,2891,0.0,0.1
C=CCn1c(CCC)nc2ccccc21,-0.2,-6.0,-0.3,4013,-3.1,0.2
Cc1cccc(-c2noc(CNC(=O)c3ccoc3C)n2)c1,0.2,-4.0,2.6,6527,-15.9,3.1
CCn1c(=N)c(S(=O)(=O)c2ccc(C)cc2)cc2c(=O)n3ccccc3nc21,.,52.5*,.,.,.,.
Clc1ccc(-c2csc3ncnc(N4CCc5ccccc5C4)c23)cc1,1.1,-6.9,-13.0,2404,-26.1,-0.1
CCOC(=O)c1c(-c2ccccc2Cl)cn2ccccc12,-7.5,-11.5,2.9,21999*,-18.8,1.5
CCOC(=O)c1c(-c2ccccc2)n(C)c2ccc(O)cc12,-3.6,3.6,6.1,10740,12.1,0.8
COc1ccccc1Oc1coc2cc(OCC(N)=O)ccc2c1=O,18.6,-3.3,40.9*,3638,1.9,0.2
COc1cccc(CSc2nnc(C(F)(F)F)n2Cc2ccc(F)cc2)c1,-0.9,6.0,5.1,22093*,-16.1,3.3
Cc1ccc(S(=O)(=O)N2CC3(C)CN(S(=O)(=O)c4ccc(C)cc4)CC(C)(C2)C3=O)cc1,-2.8,29.7,2.8,22149*,-9.6,2.8
Cc1ccc(S(=O)(=O)C2(C(=O)Nc3ccc(Br)cc3)CC2)cc1,-0.1,3.9,-1.1,2588,4.7,-0.7
COc1ccc(Nc2nc(N)nc(CN3CCN(c4ccc(F)cc4)CC3)n2)cc1,-0.1,10.3,-6.7,2030,8.3,0.4
C=CCn1c(C)cc(C(=O)CSc2nc3ccccc3c(=O)[nH]2)c1C,-0.5,-8.6,-2.7,3072,-0.6,-0.4
SMILES,Anthrax LF inh2,DUSP3 inh,BoNT-F LC inh,Bead autofluor,MazF activator,BoNT A protease
Cc1cccc(N2CCN(C(=O)CCNC(=O)Cn3ccc4ccccc4c3=O)CC2)c1C,-18.8,17.9,10.1,19164*,3.0,?
COCCCN1C2=C(C(=O)CC(C)(C)C2)C(c2ccc(OC)c(OC)c2)C2=C1CC(C)(C)CC2=O,1.1,51.3*,?,3961,-2.2,0.6
S=C(NCCN1CCOCC1)Nc1ccc(Cl)cc1Cl,-0.7,-6.9,-0.8,8861,3.6,0.1
CCOC(=O)N1CCN(C(=O)C2CCC(=O)N2C(C)C)CC1 (centres undefined),0.1,48.8,1.0,22385*,-0.3,3.8
COc1ccccc1N1CCN(C2CCCN(Cc3ccccc3OCCO)C2)CC1 (centres undefined),-3.7,59.1*,?,6497,11.3,0.4
CC(C)C(=O)Nc1cccc(C(=O)Nc2ccc(S(=O)(=O)N3CCOCC3)cc2)c1,-2.8,8.8,4.0,4000,160.4*,-1.0
Cc1ccc(C)c2[nH]c(=O)c(C(c3nnnn3Cc3ccccc3)N3CCc4ccccc4C3)cc12 (centres undefined),3.6,28.6,1.4,22367*,-5.3,?
CCOC(=O)CSc1nnc(Cc2cc(=O)[nH]c(=O)[nH]2)n1-c1cccc(OC)c1,-13.9,3.3,-1.2,21403*,-5.9,?
O=C(Nc1cc(Cl)ccc1-n1cncn1)c1cn2ccccc2n1,-1.8,.,13.9,3835,-11.7,6.1
CSCCC(NC(=O)c1ccccc1)C(=O)NC1CC1 (centres undefined),-2.1,3.3,-5.7,23748*,0.7,?
Fc1ccc(C[n+]2csc3ccccc32)cc1,-2.1,20.8,-1.5,22598*,8.0,?
Fc1ccc(CSc2ncnc3sc4c(c23)CCCC4)cc1,-5.8,27.0,1.0,19865*,-10.0,1.5
O=C1CC(N2CCC(c3nc4ccccc4s3)CC2)C(=O)N1Cc1ccccc1 (centres undefined),-5.2,20.1,-2.3,23583*,-6.1,-1.3
O=C(c1cccs1)N(C(=O)c1cccs1)c1ccc(Br)cn1,-0.3,-9.9,1.3,22230*,-7.0,2.0
CCN1C(=O)C(=Cc2ccc(C)s2)C(=O)N(CC)C1=S,28.3,-8.5,7.4,3018,12.8,69.1*
O=C(CCN1C(=O)COc2ccccc21)NCCN1CCOCC1,-3.9,-3.8,-1.3,9031,-9.3,-0.8
O=C(CN1C(=O)c2ccccc2C1=O)NCc1ccncc1,-13.4,-3.8,9.8,20208*,-4.9,6.8
COc1ccc(CN2C(=O)c3cccnc3C2Nc2ccc(C)cc2)cc1 (centres undefined),1.8,-8.0,-9.0,3688,2.5,-0.7
Cc1ccc(O)c(C(=O)c2cnc3c(c2)COc2ccc(C)cc2-3)c1,-6.8,-0.1,4.0,4303,4.7,-0.7
CCCCCCn1c(=O)[nH]c2c(c1=O)CCC2,-1.2,7.7,-9.4,5690,6.4,-0.5
OCC(CO)(CO)N=Cc1c(O)ccc2ccccc12,0.1,18.8,2.1,16546*,7.6,0.3
Cc1cc(Cl)ccc1NC(=O)CN1C(=O)CSc2ccc(S(=O)(=O)N3CCOCC3)cc21,4.0,-3.6,-1.3,5337,6.5,-1.3
